Assay results published in the supplement of paper PMC6897291.

Tests used:
U-2932 [1] = test: growth inhibition by drug alone (1 - RLU/untreated control) (fraction); higher = stronger inhibition; settings: 177Lu-lilotomab satetraxetan 0 ug/ml
Outline: (§1)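 RIVA or U-2932 cells, untreated or pretreated 18 h with a radiolabelled anti-CD37 antibody conjugate (~600 MBq/mg; 0.5 µg/ml RIVA, 1 µg/ml U-2932), were washed and seeded at 3,000 cells/well on plates pre-printed with the Selleck Cambridge Cancer Compound library. Doses were 10/100 nM (RIVA) or 10/1,000 nM (U-2932). RealTime-Glo luminescence was read daily from day 3 after 1 h at 37°C. Growth inhibition is 1 − RLU/mean of 48 untreated no-drug wells per plate.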

RIVA [2] = test: as above; settings: 177Lu-lilotomab satetraxetan 0 ug/ml
Outline: as §1

U-2932 [3] = test: growth inhibition by drug plus 177Lu-lilotomab satetraxetan (1 - RLU/untreated control) (fraction); higher = stronger inhibition; settings: 177Lu-lilotomab satetraxetan 1 ug/ml
Outline: as §1

RIVA [4] = test: as above; settings: 177Lu-lilotomab satetraxetan 0.5 ug/ml
Outline: as §1

SMILES	growth inhibition by drug alone (U-2932 [1]; 10 nM, time (day): 3)	growth inhibition by drug alone (U-2932 [1]; 10 nM, time (day): 4)	growth inhibition by drug alone (U-2932 [1]; 10 nM, time (day): 5)	growth inhibition by drug alone (U-2932 [1]; 10 nM, time (day): 6)	growth inhibition by drug alone (U-2932 [1]; 1000 nM, time (day): 3)	growth inhibition by drug alone (U-2932 [1]; 1000 nM, time (day): 4)	growth inhibition by drug alone (U-2932 [1]; 1000 nM, time (day): 5)	growth inhibition by drug alone (U-2932 [1]; 1000 nM, time (day): 6)	growth inhibition by drug alone (RIVA [2]; 10 nM, time (day): 3)	growth inhibition by drug alone (RIVA [2]; 10 nM, time (day): 4)	growth inhibition by drug alone (RIVA [2]; 10 nM, time (day): 5)	growth inhibition by drug alone (RIVA [2]; 10 nM, time (day): 6)	growth inhibition by drug alone (RIVA [2]; 100 nM, time (day): 3)	growth inhibition by drug alone (RIVA [2]; 100 nM, time (day): 4)	growth inhibition by drug alone (RIVA [2]; 100 nM, time (day): 5)	growth inhibition by drug alone (RIVA [2]; 100 nM, time (day): 6)	growth inhibition by drug plus 177Lu-lilotomab satetraxetan (U-2932 [3]; 10 nM, time (day): 3)	growth inhibition by drug plus 177Lu-lilotomab satetraxetan (U-2932 [3]; 10 nM, time (day): 4)	growth inhibition by drug plus 177Lu-lilotomab satetraxetan (U-2932 [3]; 10 nM, time (day): 5)	growth inhibition by drug plus 177Lu-lilotomab satetraxetan (U-2932 [3]; 10 nM, time (day): 6)	growth inhibition by drug plus 177Lu-lilotomab satetraxetan (U-2932 [3]; 1000 nM, time (day): 3)	growth inhibition by drug plus 177Lu-lilotomab satetraxetan (U-2932 [3]; 1000 nM, time (day): 4)	growth inhibition by drug plus 177Lu-lilotomab satetraxetan (U-2932 [3]; 1000 nM, time (day): 5)	growth inhibition by drug plus 177Lu-lilotomab satetraxetan (U-2932 [3]; 1000 nM, time (day): 6)	growth inhibition by drug plus 177Lu-lilotomab satetraxetan (RIVA [4]; 10 nM, time (day): 3)	growth inhibition by drug plus 177Lu-lilotomab satetraxetan (RIVA [4]; 10 nM, time (day): 4)	growth inhibition by drug plus 177Lu-lilotomab satetraxetan (RIVA [4]; 10 nM, time (day): 5)	growth inhibition by drug plus 177Lu-lilotomab satetraxetan (RIVA [4]; 10 nM, time (day): 6)	growth inhibition by drug plus 177Lu-lilotomab satetraxetan (RIVA [4]; 100 nM, time (day): 3)	growth inhibition by drug plus 177Lu-lilotomab satetraxetan (RIVA [4]; 100 nM, time (day): 4)	growth inhibition by drug plus 177Lu-lilotomab satetraxetan (RIVA [4]; 100 nM, time (day): 5)	growth inhibition by drug plus 177Lu-lilotomab satetraxetan (RIVA [4]; 100 nM, time (day): 6)
CCNC(=O)c1noc(-c2cc(C(C)C)c(O)cc2O)c1-c1ccc(CN2CCOCC2)cc1	0.0556	0.0532	-0.00948	0.11	0.942	0.972	0.981	0.982	0.0724	-0.0275	-0.068	-0.156	0.971	0.977	0.978	0.975	0.117	0.0968	0.0861	0.245	0.936	0.973	0.981	0.984	0.398	0.414	0.469	0.516	0.982	0.988	0.988	0.988
Nc1cccc2c1CN(C1CCC(=O)NC1=O)C2=O (configuration not stated) [Lenalidomide]	0.0697	0.0182	-0.0235	0.0966	0.122	0.186	0.18	0.309	-0.0108	-0.0398	-0.0471	-0.0439	-0.101	-0.141	-0.183	-0.226	0.069	0.101	0.148	0.257	0.215	0.263	0.303	0.434	0.534	0.564	0.587	0.589	0.428	0.481	0.499	0.508
O=c1cc(N2CCOCC2)oc2c(-c3ccccc3)cccc12	0.0578	0.0496	-0.0145	-0.0318	0.0577	0.0696	0.0149	-0.0509	0.12	0.0305	-0.0125	-0.181	0.0387	0.0134	-0.0363	-0.116	0.00353	0.0372	0.0314	0.0726	0.0169	0.0857	0.0428	0.0454	0.442	0.529	0.563	0.58	0.423	0.463	0.473	0.446
CCCCCOC(=O)Nc1nc(=O)n([C@@H]2O[C@H](C)[C@@H](O)[C@H]2O)cc1F [Capecitabine (Xeloda)]	-0.0672	-0.0894	-0.0926	-0.0992	-0.0819	-0.0438	-0.0714	0.0681	-0.345	-0.321	-0.354	-0.36	-0.381	-0.792	-0.367	-0.436	-0.101	-0.0507	0.0153	0.0328	-0.139	-0.0798	-0.0339	0.114	0.468	0.533	0.549	0.549	0.378	0.466	0.465	0.483
c1ccc2c(CCNc3ccc(Nc4ccncc4)cc3)c[nH]c2c1	0.0584	0.057	0.0439	-0.174	0.0747	0.114	0.115	-0.0134	-0.0529	-0.0355	-0.189	-0.337	-0.226	-0.135	-0.248	-0.272	0.0442	0.058	0.101	0.125	0.0679	0.191	0.21	0.292	0.249	0.475	0.497	0.5	0.12	0.259	0.278	0.294
Cc1ccc(Nc2nccc(N(C)c3ccc4c(C)n(C)nc4c3)n2)cc1S(N)(=O)=O [Pazopanib]	0.0671	0.059	0.0169	-0.0275	0.0873	0.113	0.0564	-0.194	0.149	0.0444	-0.0206	-0.258	0.117	0.0561	0.0246	-0.0758	0.0594	0.0779	0.0787	0.118	-0.00732	0.0799	0.0706	0.00785	0.437	0.548	0.557	0.564	0.418	0.47	0.488	0.477
